# Assay outcomes as filed in PubChem.
# The sample as a whole holds a higher share of hits than the screen did.
# TTR transcr act = activators of transthyretin transcription | SH-SY5Y TTR promoter Gaussia luciferase, luminescence; 100% = recombinant luciferase protein wells | 92,000 compounds, 1.3% hits | activation, % at 16.7 µM;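 active = activation above the mean of all tested compounds plus 3 SD, cut at about 9.5% in these data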;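 note: cells exposed to compounds for one day before reading; 0% = median of all test compound wells on the plate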
# TTR inh HuH7 = HuH7 TTR transcription inhibition, counter-screen; shares compounds with TTR transcr act; HuH7 TTR promoter-Gaussia luciferase reporter, luminescence; inhibition, % at 16.7 µM; 1,100 compounds, 4% hits;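 active = average inhibition above the solvent-only control wells' mean plus 3 SD, cut at about 15% in these data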;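 note: 0% = cells with DMSO only and 100% = cells with inhibitor control FD; inhibitors lower well luminescence so higher value means more inhibition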
# TTR act confirm = human TTR transcription activation, confirmation; shares compounds with TTR transcr act; SHSY5Y TTR promoter Gaussia luciferase, luminescence; 100% = purified Lucia enzyme wells, no cells; activation, % at 16.7 µM; 1,100 tested, under 10 active;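 active = mean activation above a set limit taken from the earlier primary screen, cut at about 11% in these data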;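 note: 0% = DMSO-treated cells and 100% = recombinant Lucia luciferase without cells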
# * hit, by the source's call.
SMILES,TTR transcr act,others
COC(=O)[C@@]12CCCN1[C@H](c1ccc(SC3CCCCC3)cc1)[C@H]1C(=O)N(C)C(=O)[C@H]12,-1,
O=C(NCc1ccccc1)C(c1ccc(C(F)(F)F)cc1)n1c(=O)c(-c2ccco2)nc2ccccc21 (configuration not stated),-2,
CC(C)NC(=O)CN1CCN(C(c2cc3ccccc3o2)c2nnnn2C(C)(C)C)CC1 (configuration not stated),-2,
CCCCNC(=O)NS(=O)(=O)c1cnccc1Sc1ccc(Cl)cc1,16*,TTR inh HuH7=-17;TTR act confirm=0
COC1OC2COC(c3ccccc3)OC2C2OC12 (configuration not stated),1,
Cc1ccc(S(=O)(=O)N2CCCCC2)cc1NC(=O)c1cc(F)c(F)c(F)c1F,1,
N/C(=N\O)c1cccc(CS(=O)(=O)c2ccccn2)c1,10.0*,TTR inh HuH7=-11;TTR act confirm=0
O=C(CN1C(=O)NC(CCc2ccccc2)C1=O)Nc1cccc(Br)c1 (configuration not stated),1,
CCN1CCC(NC(=O)Nc2cccc(C(F)(F)F)c2)CC1,19*,TTR inh HuH7=-14;TTR act confirm=0
O=C(NC1CCCCC1)c1ccc(CS(=O)Cc2ccccc2Cl)o1 (configuration not stated),1,
O=C(c1cc(C2CC2)on1)N(C1CCCCC1)C1CCCCC1,0,
Brc1ccc(-c2c(-c3ccsc3)sc3ccccc23)cn1,-1,
O=C(NCCCNC(=O)c1cnccn1)c1ccc(Cl)cc1,4,
COCCCNC(=O)c1cccc(OC)c1OC,-2,
CCSc1nc2ccccc2n1CC(N)=O,0,
C[C@H](NC(=O)[C@H]1N2C(=O)c3ccccc3C2SC1(C)C)C(=O)N1CCC[C@H]1CO (some centres not stated),2,
O=C(c1cc2c(c(-c3cccc(-c4ccncc4)c3)n1)[C@@H](CCO)N(C(=O)c1ccc3c(c1)OCO3)C2)N1CCOCC1,0,
COc1cccc(C(=O)N2CCC(C(=O)NCc3ccco3)CC2)c1,2,
CSCCC1NC(=O)N(CC(=O)N2N=C(c3ccc(Cl)cc3)CC2c2ccco2)C1=O (configuration not stated),1,
COc1ccc(C(C)(NC(C)=O)c2nc(-c3cccc(C(=O)O)c3)cs2)cc1 (configuration not stated),10.0*,TTR inh HuH7=-20;TTR act confirm=0
O=C1CCCN2N=C(SCC(=O)Nc3nccs3)SC2=N1,-1,
CCc1nnc(NC(=O)CSc2nnc(CNC(=O)c3cc(OC)c(OC)c(OC)c3)o2)s1,0,
CSCCC(C(=O)NC(C)(C)C)n1c(-c2ccc3c(c2)OCO3)nc2ccccc21 (configuration not stated),0,
COc1ccc(Oc2ccc(N/C=C3\CCCC3=O)cc2)cc1,0,
Nc1nc(-c2ccccc2)ns1,-2,
SMILES,TTR transcr act,others
CCCOc1ccc(N2C(=O)CC(NCC(=O)OCC)C2=O)cc1 (configuration not stated),10.0*,TTR inh HuH7=-13;TTR act confirm=0
C[C@H](CO)N1C[C@H](C)[C@@H](CN(C)C(=O)NC2CCCCC2)Oc2ncc(Br)cc2C1=O,-1,
CC(=O)c1ccn(S(=O)(=O)c2ccc(Cl)cc2)c1,2,
O=C(Nc1ncccc1Cl)c1cccc(F)c1,12*,TTR inh HuH7=-17;TTR act confirm=0
Cc1ccccc1-c1nc(-c2cccnc2)no1,-1,
CCN(C(=O)CSc1nnc(-c2ccc(F)cc2)c2ccccc12)C1CCS(=O)(=O)C1 (configuration not stated),-1,
O=C(CCN1C(=O)COc2ccccc21)N1CCN(c2ccccn2)CC1,-1,
CC(=O)N/C(=C\c1ccccc1)C(=O)OCC(=O)NC(=O)c1ccccc1,15*,TTR inh HuH7=3;TTR act confirm=1
CC(C)c1cccc(O)c(=O)c1,10*,TTR inh HuH7=-7;TTR act confirm=-1
CN(Cc1ccccc1)C(=O)c1cccc(NC(=O)Cc2ccc(NC(=O)C3CCCN(C(=O)C4CC4)C3)cc2)c1 (configuration not stated),0,
CCc1nc2ccc(C(=O)N(CC)CCN(C)C)cn2c1N(C=O)CCC(C)C,0,
O=C(Oc1cc(=O)oc2ccccc12)c1ccccc1,14*,TTR inh HuH7=0;TTR act confirm=0
COc1cccc(C(=O)Nc2nc(-c3ccncc3)cs2)c1,-1,
Cc1ccc2cc(CN(CC(C)C)S(=O)(=O)c3cccc4nonc34)c(=O)[nH]c2c1,0,
O=C(NC1CCCC1)c1ccc(CS(=O)Cc2ccccc2Cl)o1 (configuration not stated),2,
Cc1ccc(S(=O)(=O)N(C)C)cc1NC(=O)C1CCCC1,11*,TTR inh HuH7=-16;TTR act confirm=-1
CCOC(=O)COc1ccc2c3c(c(=O)oc2c1C)CCC3,1,
COc1ccc2c(C#CCCO)c(-c3ccc(S(C)(=O)=O)cc3)sc2c1,-3,
CC(C)CC(CCOCCO)NC(=O)OCc1ccccc1[N+](=O)[O-] (configuration not stated),0,
COc1cccc(CSc2nc3ccccc3[nH]2)c1,0,
Oc1ccc(C(=S)N2CCCCC2)cc1,10*,TTR inh HuH7=2;TTR act confirm=-1
C=CCN(Cc1ccc(OC)cc1OC)C(C#CCCCC)c1ccccc1 (configuration not stated),-1,
COCCNc1nnc(SCC(=O)NC(=O)c2ccccc2)s1,-1,
COC(=O)CN1C(=O)[C@H]2[C@@H](/C=C/c3ccccc3)N3C(=O)CN(Cc4ccccc4)C(=O)[C@@]3(C)[C@H]2C1=O,-1,
CN(CCc1ccccc1)C(=O)c1ccc(NC(=O)Cc2cccc(NC(=O)C3CCN(C(=O)C4CCCCC4)CC3)c2)cc1,11*,TTR inh HuH7=-14;TTR act confirm=1
SMILES,TTR transcr act,others
CCCc1ccc(C(=O)CCC(=O)O)cc1,-3,
CCCCSc1cc(=O)n(-c2ccccc2)nc1C(=O)OCC,10*,TTR inh HuH7=2;TTR act confirm=-1
Fc1ccc(Cn2cc(C(=S)N3CCOCC3)c3ccccc32)cc1,-2,
CN1N=C(C(=O)N2CCc3c([nH]c4ccccc34)C2c2c(F)cccc2Cl)CCC1=O (configuration not stated),-1,
CC1(C(=O)NS(=O)(=O)c2cccc(Cl)c2)CCN1C(=O)c1ccccc1 (configuration not stated),0,
COc1ccc(CN2CCNC(=O)C2CC(=O)NC2CCCCCC2)c(F)c1 (configuration not stated),-1,
O=C(NCCN1CCOCC1)c1cc(-c2ccc(F)cc2)on1,4,
CC(=O)c1noc(C)c1C(=O)Nc1nccs1,-4,
CCCC1CCC2(CC1)CCC2OC(=S)Nc1ccccc1C(F)(F)F (configuration not stated),0,
CCCC(=O)N1CCCC1(C)C(=O)Nc1ccc(OC(F)F)cc1 (configuration not stated),1,
O=C(Nc1ccc2c(c1)OCO2)c1ccc(Br)o1,-2,
CC(C)[C@H](NC(=O)OCc1ccccc1)C(=O)NCc1ccccc1,1,
CCC[C@H]1[C@@H](OC(=O)N2CCCC2)CC[C@@]23CCCN2C(=O)CCC[C@@H]13,-1,
